Test results taken from PubChem BioAssay (Tox21).
Results filed as inconclusive are left out. Activity calls are given as the source filed them. Calls follow the shape of the dose curve; as a rule, active = well fitted curve in the direction sought with a large enough effect in the repeat runs; inconclusive = weak or mixed curves; inactive = no such curve, though single readings can be large; an effect the other way counts as inactive or inconclusive.

What was measured:
[1] = qHTS assay for identifying genotoxic compounds that show differential cytotoxicity against isogenic chicken DT40 cell lines with known DNA damage response pathways - wild type cell line (AID 743012); also: nearly all actives have a fitted effect of over 60% in size
From the text: U.S. Tox21 Program National Center for Advancing Translational Sciences [NCATS] NIH Chemical Genomics Center [NCGC] U.S. Environmental Protection Agency [EPA] National Institutes of Environmental Health Sciences [NIEHS] National Toxicology Program [NTP] U.S. Food and Drug Administration [FDA] Tox21 Assay Overview: DNA repair pathways play a critical role in cellular homeostasis by repairing DNA damage induced by endogenous processes and xenobiotics. Isogenic chicken DT40 cell lines deficient in different DNA repair pathways can be used to identify genotoxic compounds and aid in characterizing the nature of the DNA damage induced. Two DNA repair-deficient cell lines with disrupted genes, Rad54/Ku70 or Rev3, were used to screen the Tox21 10K compound library. […]
Tox21 Assay Protocol Summary: 300 DT40 wild type cells in 5 uL/well were dispensed into white, solid-bottom 1536-well plates using a Multidrop Combi (ThermoFisher Scientific, Waltham, MA) dispenser. […] After 5 uL per well of CellTiter-Glo reagent was added into each well of the assay plates, the plates were incubated for 30 min at room temperature and the luminescence intensity of the plates was measured using a ViewLux (PerkinElmer, Shelton, CT) plate reader.

[2] = qHTS assay for identifying genotoxic compounds that show differential cytotoxicity against isogenic chicken DT40 cell lines with known DNA damage response pathways - Rev3 mutant cell line (AID 743014); also: nearly all actives have a fitted effect of over 55% in size
[3] = qHTS assay for identifying genotoxic compounds that show differential cytotoxicity against isogenic chicken DT40 cell lines with known DNA damage response pathways - Rad54/Ku70 mutant cell line (AID 743015); also: nearly all actives have a fitted effect of over 60% in size

Measured: Potency
Potency is read from the fitted curve at half-maximal effect.

COC(=O)[C@]12CCC(C)(C)C[C@H]1[C@H]1C(=O)C=C3[C@@]4(C)C=C(C#N)C(=O)C(C)(C)[C@@H]4CC[C@@]3(C)[C@]1(C)CC2
active: [1] 596 nM | [2] 841 nM | [3] 596 nM
